The panel holds about 83,000 compounds, 20% with a hit somewhere; the sample as a whole holds those more often.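 Activity criterion: percent growth below 10, measured after cells in 96-well plates were exposed to a single compound concentration for 48 hours.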 Unmarked numbers belong to inactive results. Active and inactive are the calls of the source.

Test systems include HCT-15 colon; HT29 colon; SNB-19 CNS; U251 CNS; PC-3 prostate; SK-MEL-5 melanoma; UACC-62 melanoma; LOX IMVI melanoma; SK-MEL-28 melanoma; SK-MEL-2 melanoma; EKVX NSCLC; SN12C renal; UO-31 renal; TK-10 renal; ACHN renal; CAKI-1 renal; A498 renal; CCRF-CEM leukemia; MOLT-4 leukemia.
Holding throughout (assay): NCI-60 one-dose screen, 48 h (100 = growth as untreated, 0 = no growth, -100 = all killed)
Holding throughout (conditions): 10 µM unless noted

In the case of `Clc1ccc(Sc2cnc(-c3ccccc3)o2)cc1`, the growth in the assay with HCT-15 colon was 103%; with HT29 colon it was 105%; with SNB-19 CNS, 88.4%; in the assay on U251 CNS, 91.4%; with PC-3 prostate, 104%; with SK-MEL-5 melanoma, 97.8%. Besides, the growth with UACC-62 melanoma was 102%; in the assay on LOX IMVI melanoma it was 97.3%; with SK-MEL-28 melanoma, 102%; in the assay on SK-MEL-2 melanoma it was 100%; in the assay on EKVX NSCLC, 98.5%; in the assay with SN12C renal it was 101%. The growth in the assay on UO-31 renal was 78.4%; with TK-10 renal, 85.1%; in the assay with ACHN renal, 99.7%; with CAKI-1 renal, 90.2%; in the assay with A498 renal, 63.5%; with CCRF-CEM leukemia it was 99.2%. In addition, in the assay on MOLT-4 leukemia, the growth is 100%.
Take `COc1cc(CNC(=O)CCCC/C=C/C(C)C)ccc1OCc1nnc(Nc2ccc([N+](=O)[O-])cc2)o1`: the growth in the assay with HCT-15 colon was 81.2%; in the assay with HT29 colon, 71.7%; in the assay on SNB-19 CNS, 54%; in the assay on U251 CNS, 48.6%; with PC-3 prostate, 37.6%; in the assay on SK-MEL-5 melanoma, 46.3%. Moreover, the growth in the assay with UACC-62 melanoma is 39.6%; in the assay with LOX IMVI melanoma it was 55.2%; in the assay with SK-MEL-28 melanoma, 74.3%; in the assay on SK-MEL-2 melanoma, 78.9%; in the assay with EKVX NSCLC it was 74.7%; in the assay on SN12C renal, 49%. The growth with UO-31 renal was 58.7%; in the assay with TK-10 renal, 84.1%; in the assay on ACHN renal, 41.2%; in the assay with CAKI-1 renal, 33.6%; in the assay with A498 renal it was 56.8%; with CCRF-CEM leukemia, 78.9%. Further, in the assay on MOLT-4 leukemia, the growth is 84.2%.
On to `COc1cc(-n2cc(-c3cc(O)c(C/C=C(\C)CCC=C(C)C)c(O)c3)nn2)cc2c1O[C@]1(C)CC[C@@H](O)C(C)(C)[C@H]1C2`, for which the growth with HCT-15 colon was -12.2% (active); with HT29 colon it was -34.6% (active); with SNB-19 CNS, 32.5%; in the assay with U251 CNS, 4.31% (active); with PC-3 prostate, 16.2%; with SK-MEL-5 melanoma, -61.4% (active). The growth with UACC-62 melanoma was -30.2% (active); in the assay with LOX IMVI melanoma, -79.9% (active); in the assay with SK-MEL-28 melanoma, 35.7%; with SK-MEL-2 melanoma, -17.1% (active); in the assay with EKVX NSCLC it was 28%; with SN12C renal, 24.9%. Besides, the growth with UO-31 renal is -53.8% (active); with TK-10 renal it was 40.2%; in the assay with ACHN renal, 16.6%; in the assay with CAKI-1 renal, 12%; with A498 renal it was 10.7%; in the assay on CCRF-CEM leukemia, 0.511% (active). Moreover, the growth with MOLT-4 leukemia is -0.403% (active).
Regarding `O=C1c2cccnc2C(=O)c2c1c(C(=O)NCCCN1CCCCC1)c1ccccn21`, the growth was -71.8% (active) in the assay with HCT-15 colon; -1.92% (active) in the assay on HT29 colon; -72.8% (active) in the assay on SNB-19 CNS; -48.4% (active) in the assay with U251 CNS; -18% (active) in the assay with PC-3 prostate; -99.5% (active) in the assay on SK-MEL-5 melanoma. In addition, the growth in the assay on UACC-62 melanoma was -61.4% (active); in the assay with LOX IMVI melanoma, -71.4% (active); in the assay on SK-MEL-28 melanoma it was 13.8%; with SK-MEL-2 melanoma it was -40.3% (active); with EKVX NSCLC, -100% (active); in the assay with SN12C renal it was -65.1% (active). Further, the growth is -34.5% (active) in the assay on UO-31 renal; -1.12% (active) with TK-10 renal; -45.2% (active) in the assay on ACHN renal; -14.6% (active) in the assay on CAKI-1 renal; -78.1% (active) with A498 renal; -25.6% (active) with CCRF-CEM leukemia. Besides, in the assay with MOLT-4 leukemia, the growth is -43.9% (active).
With `O=C(/C=C/c1cn(-c2ccccc2)nc1-c1ccc([N+](=O)[O-])cc1)c1ccc(Cl)cc1`, the growth was 46.8% in the assay on HCT-15 colon; 52.5% in the assay with HT29 colon; 52.8% in the assay with SNB-19 CNS; 9.68% (active) with U251 CNS; 58.8% in the assay on PC-3 prostate; 71.5% in the assay with SK-MEL-5 melanoma. For the same compound, the growth in the assay with UACC-62 melanoma was 58.9%; in the assay on LOX IMVI melanoma, 37.8%; in the assay with SK-MEL-28 melanoma, 56.7%; with SK-MEL-2 melanoma it was 96.2%; in the assay on EKVX NSCLC, 60.7%; with SN12C renal, 50.5%. In addition, the growth is 41.2% in the assay with UO-31 renal; 14.1% in the assay with TK-10 renal; 52.3% with ACHN renal; 31.9% with CAKI-1 renal; 78.5% with A498 renal; 38% in the assay with CCRF-CEM leukemia. Moreover, the growth with MOLT-4 leukemia was 38%.
In the case of `COc1ccc2c(O)c(/C=C3\N=Nc4ncccc43)oc2c1C[C@H]1CCNC[C@H]1F`, the growth was 7.66% (active) with HCT-15 colon; 5.05% (active) with HT29 colon; 10.4% in the assay on SNB-19 CNS; -51% (active) in the assay on U251 CNS; -5.49% (active) with PC-3 prostate; -30.1% (active) with SK-MEL-5 melanoma. For the same compound, the growth in the assay on UACC-62 melanoma is -15.4% (active); in the assay with LOX IMVI melanoma, -11% (active); in the assay on SK-MEL-28 melanoma it was 8.22% (active); with SK-MEL-2 melanoma, -6.33% (active); with EKVX NSCLC it was 5.31% (active); in the assay on SN12C renal it was 7.25% (active). In addition, the growth in the assay on UO-31 renal was 4.13% (active); with TK-10 renal, 19.8%; in the assay on ACHN renal, 4.51% (active); in the assay with CAKI-1 renal, 6% (active); in the assay with A498 renal, -41.8% (active); in the assay with CCRF-CEM leukemia, -3.17% (active). The growth in the assay with MOLT-4 leukemia is -34.3% (active).
`O=C(/C=C(/C=C/c1cccc2[nH]ccc12)OB(F)F)/C=C/c1cccc2[nH]ccc12`: the growth in the assay with HCT-15 colon is -58.4% (active); in the assay with HT29 colon it was -52.8% (active); with SNB-19 CNS it was -7.8% (active); with U251 CNS it was -87% (active); in the assay with PC-3 prostate, -42.5% (active); in the assay with SK-MEL-5 melanoma, -78.3% (active). Also, the growth with UACC-62 melanoma was -51.8% (active); in the assay on LOX IMVI melanoma it was -81.1% (active); in the assay with SK-MEL-2 melanoma, -57.9% (active); in the assay with EKVX NSCLC, -30.9% (active); in the assay with SN12C renal, -1.2% (active); in the assay with UO-31 renal, -77.6% (active). Further, the growth in the assay on TK-10 renal is -37.9% (active); in the assay on ACHN renal, -70.3% (active); in the assay with CAKI-1 renal it was -73.6% (active); with A498 renal, -35.2% (active); in the assay on CCRF-CEM leukemia, -32.1% (active); with MOLT-4 leukemia, -11.9% (active).
Take `Cc1ccc(-c2cc(-c3ccc(Cl)cc3)nc(NC(=O)c3cccnc3)n2)cc1`: the growth is 94.5% in the assay with HCT-15 colon; 109% in the assay on HT29 colon; 94.6% in the assay on SNB-19 CNS; 101% with U251 CNS; 85.5% with PC-3 prostate; 93.6% with SK-MEL-5 melanoma. Further, the growth is 76% in the assay on UACC-62 melanoma; 106% in the assay with SK-MEL-28 melanoma; 109% in the assay on SK-MEL-2 melanoma; 102% in the assay with EKVX NSCLC; 103% in the assay with SN12C renal; 79% with UO-31 renal. The growth in the assay with TK-10 renal was 115%; in the assay with ACHN renal it was 103%; with CAKI-1 renal, 94.2%; in the assay on A498 renal, 111%; with CCRF-CEM leukemia, 106%; in the assay with MOLT-4 leukemia, 93.2%.
